# According to ChEMBL document CHEMBL4513141, “CO-ADD screening of NIH (USA) - Clinical Collection” (2021):
# Out of some 23,000 compounds screened, about 30 (0.1%) showed an effect of 50% or more. The sample holds strong results, similar compounds and a random draw of the others, so the mix is not that of the screen. Results with a measured potency or affinity are listed apart.
# Tested on: Pseudomonas aeruginosa
# Details: Concentration 20 uM; ASSAY_TEST Inhibition of Bacterial Growth; detection method Absorption (OD600); MEDIA CAMHB; plate type 384well; NBS; CORNING #3640; time 18 hr
row,Compound,Inhibition [%]
1,Cc1ncc2n1-c1ccc(Cl)cc1C(c1ccccc1F)=NC2.Cl [MIDAZOLAM HYDROCHLORIDE],11.86
2,Cc1nnc2n1-c1ccc(Cl)cc1C(c1ccccc1)=NC2 [ALPRAZOLAM],52.22
3,Cn1c(=O)c2nc[nH]c2n(C)c1=O.O [THEOPHYLLINE],16.98
4,CN1C(=O)CN=C(c2ccccc2)c2cc(Cl)ccc21 [DIAZEPAM],6.74
